In PubChem BioAssay (Tox21):
Results filed as inconclusive are left out. A call without a number means that no potency is given here. Unmarked numbers belong to inactive results. Calls of active or inactive are those of the source. Unless noted, calls follow the shape of the dose curve; as a rule, active = well fitted curve in the direction sought with a large enough effect in the repeat runs; inconclusive = weak or mixed curves; inactive = no such curve, though single readings can be large; an effect the other way counts as inactive or inconclusive.

Tests used:
[1] = qHTS assay to identify small molecule antagonists of the estrogen related receptor (ERR) signaling pathway from Tox21 library - cell viability counter screen (AID 1224834); also: nearly all actives have a fitted effect of over 30% in size; also: potency is read from the fitted curve at half-maximal effect
Procedure, shortened: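 Cytotoxicity of test substances is gauged in the same ERR cells used for the antagonist screen, after 17.5 h of compound treatment at 37 C, by CellTiter-Fluor fluorescence measured after 30 min.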

[2] = biological target: Luciferin 4-monooxygenase (Photinus pyralis) (UniProt P08659); test: qHTS assay to identify small molecule inhibitors of firefly luciferase (AID 1224835); also: nearly all actives have a fitted effect of over 25% in size; also: potency is read from the fitted curve at half-maximal effect
Sequence of Luciferin 4-monooxygenase (Photinus pyralis) (P08659 whole entry, looked up): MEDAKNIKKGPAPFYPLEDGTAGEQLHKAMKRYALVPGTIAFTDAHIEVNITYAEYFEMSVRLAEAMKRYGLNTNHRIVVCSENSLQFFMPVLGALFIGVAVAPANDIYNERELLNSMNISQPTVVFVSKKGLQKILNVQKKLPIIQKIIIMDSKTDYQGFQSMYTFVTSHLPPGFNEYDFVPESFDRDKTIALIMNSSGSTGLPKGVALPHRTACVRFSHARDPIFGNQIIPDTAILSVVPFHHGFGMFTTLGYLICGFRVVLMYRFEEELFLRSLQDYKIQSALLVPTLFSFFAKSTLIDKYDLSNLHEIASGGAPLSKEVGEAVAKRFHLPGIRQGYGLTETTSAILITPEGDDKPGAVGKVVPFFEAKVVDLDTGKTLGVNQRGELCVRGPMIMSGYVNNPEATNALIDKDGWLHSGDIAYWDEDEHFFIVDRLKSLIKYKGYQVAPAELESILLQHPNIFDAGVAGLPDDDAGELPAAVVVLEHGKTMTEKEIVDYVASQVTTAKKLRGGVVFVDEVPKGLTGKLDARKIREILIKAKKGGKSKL
Procedure, shortened: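 Inhibition of purified Photinus luciferase is measured by luminescence. Substrate levels (D-luciferin, ATP) sit at their KM values. Each compound is tested in a concentration series.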

[3] = qHTS assay to identify small molecule agonists of the constitutive androstane receptor (CAR) signaling pathway - cell viability counter screen (AID 1224836); also: nearly all actives have a fitted effect of over 45% in size; also: potency is read from the fitted curve at half-maximal effect
Procedure, shortened: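 23 h treatment, 37 C, 5% CO2. Cell line: HepG2 stably expressing hCAR with a CYP2B6-2.2kb construct. Co-treatment: PK11195, 0.75 uM final. Read-out: CellTiter-Fluor fluorescence intensity.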

[4] = qHTS assay to identify small molecule antagonists of the constitutive androstane receptor (CAR) signaling pathway - cell viability counter screen (AID 1224837); also: nearly all actives have a fitted effect of over 45% in size; also: potency is read from the fitted curve at half-maximal effect
Procedure, shortened: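 Multiplexed cytotoxicity read-out for the CAR antagonist screen: double-stable HepG2-CYP2B6-hCAR cells co-treated with 50 nM CITCO (final) and compound over 15 concentrations, incubated 23 hr, then assessed by CellTiter-Fluor fluorescence.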

[5] = biological target: Nuclear receptor subfamily 1 group I member 3 (Homo sapiens) (UniProt Q14994); test: qHTS assay to identify small molecule antagonists of the constitutive androstane receptor (CAR) signaling pathway (AID 1224838); also: nearly all actives have a fitted effect of over 40% in size; also: potency is read from the fitted curve at half-maximal effect
Sequence of Nuclear receptor subfamily 1 group I member 3 (Homo sapiens) (Q14994 whole entry, looked up): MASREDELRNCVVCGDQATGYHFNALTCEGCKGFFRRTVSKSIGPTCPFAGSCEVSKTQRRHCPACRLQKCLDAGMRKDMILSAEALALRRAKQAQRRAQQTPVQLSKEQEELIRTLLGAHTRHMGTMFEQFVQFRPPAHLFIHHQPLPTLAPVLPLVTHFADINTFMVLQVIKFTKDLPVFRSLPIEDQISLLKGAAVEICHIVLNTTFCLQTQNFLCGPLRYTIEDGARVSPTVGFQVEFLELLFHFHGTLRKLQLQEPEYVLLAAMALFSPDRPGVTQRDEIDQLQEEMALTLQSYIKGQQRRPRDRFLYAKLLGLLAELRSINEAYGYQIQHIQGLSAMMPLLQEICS
Procedure, shortened: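 Compounds were titrated across 15 concentrations onto HepG2 cells double-stably expressing hCAR and a CYP2B6-2.2kb reporter, together with 50 nM CITCO (final). After 24 h at 37 C, luciferase activity was measured by luminescence.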

[6] = qHTS assay to identify small molecule antagonists of the estrogen related receptor signaling pathway with the pleiotropic PPARgamma coactivator (PGC) from Tox21 10K library - cell viability counter screen (AID 1224840; active = well fitted cell-killing curve with a large enough effect in the repeat runs, not every such curve was filed as active; also: nearly all actives have a fitted effect of over 40% in size)
Procedure, shortened: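 Step one, plate 2,000 PGC/ERR cells per well; step two, incubate 6 h at 37 C/5% CO2; step three, pin-transfer compounds; step four, incubate 17.5 h; step five, add CellTiter-Fluor and read fluorescence after 30 min.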

[7] = qHTS assay to identify small molecule antagonists of the estrogen related receptor signaling pathway with the pleiotropic PPARgamma coactivator (PGC) from Tox21 10K library (AID 1224841; call rule not given here; also: actives are mostly falling curves and most rising ones were filed inactive; nearly all actives have a fitted effect of over 50% in size; also: potency is read from the fitted curve at half-maximal effect)
Procedure, shortened: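 Antagonism in this quantitative HTS is taken from loss of luciferase signal in PGC/ERR cells. Cells (2,000/well) are treated with compounds in DMSO after a 6 h settling period and read by One-Glo luminescence after 18 h.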

[8] = qHTS assay to identify small molecule agonists of the estrogen related receptor signaling pathway with the pleiotropic PPARgamma coactivator (PGC) from Tox21 10K library (AID 1224842); also: nearly all actives have a fitted effect of over 15% in size; also: potency is read from the fitted curve at half-maximal effect
Procedure, shortened: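 Luminescence from One-Glo (30 min, room temperature) measured after PGC/ERR cells had 18 h at 37 C with pinned compound (23 nL in DMSO). Cells had been seeded at 2,000 per well and pre-incubated 6 h.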

Row | SMILES | Potency [1] | Potency [2] | Potency [3] | Potency [4] | Potency [5] | Potency [6] | Potency [7] | Potency [8]
1 | CCCCCCCCCCCCCCCCC(=O)O | inactive | inactive | inactive | inactive | inactive | inactive |  | 
2 | CC(O)C(C)O (centres undefined) | inactive | inactive | inactive | inactive | inactive | inactive |  | 
3 | CC(C)Cc1nccs1 | inactive | inactive | inactive | inactive | inactive | inactive |  | 
4 | [O-][n+]1ccc(Cl)cc1 | inactive | inactive | inactive | inactive | inactive | inactive |  | 
5 | CCCCCCCCCCCCCCCCN | inactive | inactive | inactive | inactive | inactive | inactive |  | 
6 | O=P(c1ccccc1)(c1ccccc1)c1ccccc1 | inactive | inactive | inactive | inactive | inactive | inactive |  | 
7 | O=C(c1ccc(Cl)cc1)c1ccc(Cl)cc1 | inactive | inactive | inactive | inactive | inactive | inactive |  | 
8 | O=C(O)c1cc(C(=O)O)c(C(=O)O)cc1C(=O)O | inactive | inactive | inactive | inactive | inactive | inactive | inactive | inactive
9 | OCCOc1cccc(OCCO)c1 | inactive | inactive | inactive | inactive | inactive | inactive | inactive | inactive
10 | C=CC(O)CCCCC (centres undefined) | inactive | inactive | inactive | inactive | inactive | inactive |  | inactive
11 | CO[C@@H]1COCC[C@@H]1N[C@@H]1CC[C@@](C(=O)N2CCc3ncc(C(F)(F)F)cc3C2)(C(C)C)C1 | inactive | inactive | inactive | inactive | inactive | inactive |  | 
12 | C[C@H](N)C(=O)N[C@@H](C)C(=O)NC1[C@H]2CN(c3nc4c(cc3F)c(=O)c(C(=O)O)cn4-c3ccc(F)cc3F)C[C@@H]12 (some centres undefined) | inactive | inactive | inactive | inactive | inactive | inactive | inactive | 
13 | Cc1nc(C)c(C)nc1C | inactive | inactive | inactive | inactive | inactive | inactive | inactive | inactive
14 | Cc1c(-c2cccnc2)c2ccccc2n1CCCCC(=O)O | inactive | 39900 nM (active) | inactive | inactive | inactive | inactive | inactive | 
15 | CCc1ccc2c(c1)C(=O)c1ccccc1C2=O | inactive | 5030 nM (active) | inactive | inactive | inactive | inactive |  | 
16 | S=c1[nH][nH]c(=S)s1 | inactive | 11200 nM (active) | inactive | inactive | inactive | inactive |  | 

Row | SMILES | Potency [1] | Potency [2] | Potency [3] | Potency [4] | Potency [5] | Potency [6] | Potency [7] | Potency [8]
17 | CC1(COc2ccc(CC3SC(=O)NC3=O)cc2)CCCCC1 (centres undefined) | inactive | 27500 nM (active) | inactive | inactive | inactive | inactive | inactive | 
18 | COc1cc(CNC(=O)CCCC/C=C/C(C)C)ccc1O | inactive | inactive | inactive | inactive | inactive | inactive |  | 
19 | CCOc1ccc(NC(C)=O)cc1N | inactive | inactive | inactive | inactive | inactive | inactive | inactive | inactive
20 | Nc1nc(Cl)nc2c1ncn2[C@H]1C[C@H](O)[C@@H](CO)O1 | inactive | inactive | inactive | inactive | 121 nM (active) | inactive |  | 
21 | Nc1ccc(C(=O)Oc2ccccc2)c(O)c1 | inactive | 13800 nM (active) | inactive | inactive | inactive | inactive | inactive | 13300 nM (active)
22 | CC(=O)CC/C=C(\C)CC/C=C(\C)CC/C=C(\C)CCC=C(C)C | inactive | inactive | inactive | inactive | inactive | inactive |  | 
23 | CCOC(=O)CC(O)(CC(=O)OCC)C(=O)OCC | inactive | inactive | inactive | inactive | inactive | inactive |  | 
24 | C/C=C1\[C@H]2C=C(C)C[C@]1(N)c1ccc(=O)[nH]c1C2 | inactive | inactive | inactive | inactive | inactive | inactive |  | 
25 | Clc1cccc(C(c2ccc3nc[nH]c3c2)n2ccnc2)c1 (centres undefined) | inactive | inactive | inactive | inactive | inactive | inactive |  | 
26 | O=[N+]([O-])c1ccc(Cl)cc1Cl | inactive | inactive | inactive | inactive | inactive | inactive |  | 
27 | O=C(Cl)c1cc(Cl)cc(Cl)c1 | inactive | inactive | inactive | inactive | inactive | inactive |  | 
28 | CC(C)C[C@H](NC(=O)[C@H](Cc1ccccc1)NC(=O)c1cnccn1)B(O)O | 84.1 nM (active) | inactive | 298 nM (active) | 266 nM (active) | 37.6 nM (active) |  | 18.8 nM (active) | inactive
29 | N#Cc1ccc(CC(=O)c2cccc(C(F)(F)F)c2)cc1 | inactive | inactive | inactive | inactive | inactive | inactive |  | inactive
30 | NCCOCCOCCN | inactive | inactive | inactive | inactive | inactive | inactive | inactive | inactive
31 | Cc1c(N=C=O)cccc1N=C=O | inactive | inactive | inactive | inactive | inactive | inactive |  | 
